Screens as filed in PubChem.
In the library only some 4.5% were active in any assay of this set; here they are far more common.
DAX1 inh-1: DAX1 (NR0B1) inhibitors, primary screen, cell-based, HEK293, Gal4-DAX1, luciferase luminescence | HEK293 Gal4-DAX1 luciferase reporter | inhibition, % at 6.75 µM | actives 0.99% (n = 340,000) | AID 504766, 2011;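 active means inhibition above the mean over all tested compounds plus 3 SD, cut at about 4.2% in these data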;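 further: 0% = DAX1-transfected cells with DMSO and 100% = empty-vector control cells with DMSO; inhibition shows as a rise in luminescence from relieved DAX1 repression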
hcDAF12 agonist: H. contortus DAF-12 nuclear receptor activators, primary screen, cell-based, luminescence, HEK293, lit1-tk-luc reporter | actives 1.4% (n = 370,000) | activation, % at 6.8 µM | HEK293 hcDAF-12 lit1-tk-luc reporter; 0% DMSO, 100% Δ7-dafachronic acid;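 active means activation above the mean of all tested compounds plus 3 SD, cut at about 5.5% in these data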;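 further: 100% = response to 3 µM Δ7-dafachronic acid high control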
FXN GAA850 act: FXN promoter activators, primary screen, cell-based, luciferase luminescence, HEK293 lucGAA850. activation, % at 6 µM. AID 540364, 2011. HEK293 lucGAA850 FXN promoter luciferase reporter, 24 h; percent of 10 µM SAHA response. actives 0.56% (n = 360,000);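 active means activation above the average of all compounds screened plus 3 SD, cutoff fixed separately per campaign, cut at about 7.5% in these data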;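 further: 0% = DMSO wells and 100% = 10 µM SAHA wells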
DAX1 inh-2: DAX1 (NR0B1) inhibitors on StAR promoter, primary screen, cell-based, luminescence, SF-1 (NR5A1), full-length DAX-1; AID 652010, 2013; actives 1.1% (n = 370,000); inhibition, % at 6.8 µM; HEK293T StAR-luciferase reporter, SF-1/DAX-1 repression relief;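 active means inhibition above the mean over all tested compounds plus 3 SD, cut at about 3.6% in these data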;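 further: 0% = DAX-1 cells with DMSO and 100% = cells lacking DAX-1 with DMSO; higher inhibition means more luminescence from relief of DAX-1 repression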
ssDAF12 agonist: S. stercoralis DAF-12 nuclear receptor activators, primary screen, cell-based, luminescence, HEK293, GRIP1 co-expression, lit1-tk-luc | Nuclear hormone receptor DAF-12 (Strongyloides stercoralis) | HEK293 ssDAF-12/GRIP1 lit1-tk-luc reporter; % of 3 µM dafachronic acid response | activation, % at 6.8 µM | actives 1% (n = 370,000) | AID 652126, 2013;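 active means activation above the mean over all tested compounds plus 3 SD, cut at about 0.9% in these data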;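 further: 0% = DMSO-only wells and 100% = 3 µM delta7-dafachronic acid wells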
hgDAF-12 ag: H. glycines DAF-12 receptor agonists, primary screen, cell-based, luminescence, HEK293, GAL4 fusion, UAS-luciferase. activation, % at 6.8 µM. HEK293 GAL4-hgDAF12 UAS-luciferase reporter, agonist luminescence; normalized to butyrate control. Nuclear hormone receptor DAF-12 (Heterodera glycines), GAL4 fusion. actives 1.8% (n = 370,000);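 active means activation above a cutoff set at the mean of all screened compounds plus 3 SD, cut at about 10% in these data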;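 further: 0% = DMSO wells and 100% = sodium butyrate wells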
GAA30 FXN cntr: GAA30 FXN promoter activators, confirmation, counter-screen for GAA850 frataxin promoter activator project, cell-based, luminescence, HEK293, lucGAA30, triplicate; shares compounds with FXN GAA850 act; HEK293 lucGAA30 FXN promoter luciferase, 24 h; DMSO = 0%, 5 µM ipriflavone = 100%; activation, % at 6 µM; actives 66% (n = 1,900); AID 588350, 2011;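 active means mean activation above the mean of solvent-only control wells plus 3 SD, cut at about 22% in these data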;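 further: counterscreen of GAA850 promoter hits where activity marks nonselective or luminescence artifacts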
GAA850 confirm: FXN GAA850 promoter activators in reporter cells, confirmation, cell-based, luminescence, HEK293 lucGAA850, triplicate | shares compounds with FXN GAA850 act | HEK293 lucGAA850 FXN promoter luciferase reporter, 24 h; 100% = activation by SAHA | activation, % at 6 µM | actives 86% (n = 1,900);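 active means mean activation above a set limit taken from the primary screen, cut at about 8% in these data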;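 further: 0% = DMSO wells and 100% = 10 µM SAHA wells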
LXRb hcDAF ctr: LXR agonists, Gal4 luciferase reporter, confirmation, counter-screen for hcDAF-12 agonist project, cell-based, luminescence, HEK293, H. contortus campaign | HEK293 Gal4-LXR tk-luc reporter, 24 h; normalized: DMSO 0%, positive control 100% | activation, % at 6.8 µM | AID 743027, 2013 | shares compounds with hcDAF12 agonist | 3,400 tested, under 10 active;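 active means mean percent activation of the reporter above a cutoff set as the average over tested compounds plus their standard deviation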
Target sequence (P55055 whole entry, looked up, the tested form may be a part): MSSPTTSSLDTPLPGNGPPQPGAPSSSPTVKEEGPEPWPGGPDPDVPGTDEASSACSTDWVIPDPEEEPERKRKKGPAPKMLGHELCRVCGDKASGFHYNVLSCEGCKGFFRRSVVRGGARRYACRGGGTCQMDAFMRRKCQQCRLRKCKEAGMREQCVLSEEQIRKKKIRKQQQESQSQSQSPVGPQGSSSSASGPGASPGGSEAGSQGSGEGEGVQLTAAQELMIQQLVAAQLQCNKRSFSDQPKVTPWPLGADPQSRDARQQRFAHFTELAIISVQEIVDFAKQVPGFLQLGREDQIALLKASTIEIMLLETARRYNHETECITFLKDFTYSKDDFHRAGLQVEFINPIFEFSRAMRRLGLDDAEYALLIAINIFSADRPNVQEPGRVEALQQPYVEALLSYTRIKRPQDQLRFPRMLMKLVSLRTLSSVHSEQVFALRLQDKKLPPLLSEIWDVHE
hcDAF12 ag: H. contortus DAF-12 receptor agonists, confirmation, cell-based, luminescence, HEK293, lit1-tk-luc, triplicate. actives 61% (n = 3,400). activation, % at 6.8 µM. HEK293 hcDAF-12 lit1-tk-luc reporter; % of Δ7-dafachronic acid response. shares compounds with hcDAF12 agonist;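 active means mean activation across triplicate tests above the threshold derived from the earlier primary screen, cut at about 5.5% in these data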;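 further: 0% = DMSO only wells and 100% = 3 µM Δ7-dafachronic acid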
hgDAF12 conf: H. glycines DAF-12 receptor agonists, confirmation, cell-based, luminescence, HEK293, GAL4-LBD fusion; actives 80% (n = 3,300); activation, % at 6.8 µM; shares compounds with hgDAF-12 ag; HEK293 GAL4-hgDAF12 luciferase reporter, agonist mode; percent of butyrate response;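 active means mean activation over triplicate wells above the hit cutoff derived from the earlier primary screen, cut at about 11% in these data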;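 further: 0% = DMSO low control and 100% = 2 mM sodium butyrate high control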
LXRb DAF12 ctr: LXR agonists, Gal4 luciferase reporter, confirmation, counter-screen for hgDAF-12 agonist project, cell-based, luminescence, HEK293, H. glycines campaign | activation, % at 6.8 µM | shares compounds with hgDAF-12 ag | 24 h | 3,300 tested, under 10 active;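 active means mean activation of the triplicate above a set limit carried over from the primary screen, none filed active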
* hit, by the source's call.

For CC(=O)N1CCCN(C(=O)Cn2cnc3ccccc3c2=O)CC1 the results were hcDAF12 agonist -1.3, DAX1 inh-2 -0.9, ssDAF12 agonist -0.9 and hgDAF-12 ag -2.0.
For Cc1c(C(=O)Nc2cccnc2Cl)oc2ccccc12 the results were DAX1 inh-1 2.3, hcDAF12 agonist 6.7*, FXN GAA850 act 7.8*, DAX1 inh-2 1.1, ssDAF12 agonist 0.6, hgDAF-12 ag 8.9, GAA30 FXN cntr 128.4*, GAA850 confirm 42.0*, LXRb hcDAF ctr 1.3 and hcDAF12 ag 6.8*.
O=C1[C@H]2[C@@H](c3ccc(F)cc3)N3C(=O)N(c4cccc(Br)c4)C(=O)[C@@]3(Cc3ccccc3)[C@H]2C(=O)N1C1CCCCC1 was read as DAX1 inh-1 1.8, hcDAF12 agonist -2.6, FXN GAA850 act 5.9, DAX1 inh-2 0.0, ssDAF12 agonist -1.3 and hgDAF-12 ag -0.2.
For CCc1ccccc1NC(=O)c1cc([N+](=O)[O-])ccc1N1CCOCC1 the results were DAX1 inh-1 0.8, hcDAF12 agonist 0.9, FXN GAA850 act 0.1, DAX1 inh-2 0.0, ssDAF12 agonist -1.1 and hgDAF-12 ag 0.3.
Screening CC(=O)Oc1oc(-c2ccccc2)nc1C=Nc1ccccc1 returned DAX1 inh-1 1.9, hcDAF12 agonist 1.7, FXN GAA850 act 0.4, DAX1 inh-2 -0.4, ssDAF12 agonist -1.0 and hgDAF-12 ag 2.6.
CCCCC(=O)/C=C/n1c(=S)oc2ccccc21 was read as DAX1 inh-1 0.4, hcDAF12 agonist 6.6*, FXN GAA850 act 8.5*, DAX1 inh-2 1.0, ssDAF12 agonist 0.5, hgDAF-12 ag 7.7, GAA30 FXN cntr -19.8, GAA850 confirm 23.2*, LXRb hcDAF ctr 0.1 and hcDAF12 ag 3.9.
